Only some compounds are listed: those with a hit (about 11% of all), similar ones and a draw of the others.
NIH3T3 tox – cytotoxic compounds in NIH 3T3 cells | NIH 3T3 viability, CellTiter-Glo ATP luminescence, 48-72 h | Potency, µM (doses to about 96.7 µM), hits mostly inhibitors | hit rate 4.3% among 94,000 | AID 1345082; further: nearly all actives have a fitted effect of over 55% in size
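Cytotoxicity is measured as loss of cellular ATP: NIH 3T3 cells (400/well) are exposed to compound for 48 or 72 hr at 37 °C, then CellTiter-Glo luminescence is imaged after 10 min at room temperature.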
Luciferase inh – inhibitors of firefly (Photinus pyralis) luciferase | purified P. pyralis luciferase, luminescence, biochemical | hit rate 2.5% among 76,000 | P08659 | Potency, µM (series often up to 115 µM), most hits filed as inhibitors | AID 1347043; further: nearly all actives have a fitted effect of over 65% in size
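Cell-free enzyme assay, 10nM P. pyralis luciferase, luciferin and ATP each at 10uM. Inhibition profiled over a 6-point titration, read as luminescence.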
HEK293 tox – cytotoxic compounds in HEK 293 cells. hit rate 6.6% among 94,000. HEK 293 viability, ATP luminescence (CellTiter-Glo), 48-72 h. Potency, µM (titrated, usually from 115 µM), most hits filed as inhibitors. AID 1345083; further: nearly all actives have a fitted effect of over 60% in size
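ATP-coupled CellTiter-Glo luminescence served as viability read-out, recorded 10 min after reagent addition at room temperature. HEK 293 cells, 250 cells/well, had been incubated with pintool-transferred compound for 48 or 72 hr at 37 degree Celsius.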
hNpr1 antagonist – antagonists of human natriuretic peptide receptor Npr1; P16066; hit rate 1.6% among 76,000; Potency, µM (highest dose often 46.3 µM), hits mostly inhibitors; HEK293 hNpr1 GloSensor cGMP, ANP-stimulated luminescence; AID 1347048; calls by dose curve; further: nearly all actives have a fitted effect of over 60% in size
Target sequence (P16066 whole entry, looked up): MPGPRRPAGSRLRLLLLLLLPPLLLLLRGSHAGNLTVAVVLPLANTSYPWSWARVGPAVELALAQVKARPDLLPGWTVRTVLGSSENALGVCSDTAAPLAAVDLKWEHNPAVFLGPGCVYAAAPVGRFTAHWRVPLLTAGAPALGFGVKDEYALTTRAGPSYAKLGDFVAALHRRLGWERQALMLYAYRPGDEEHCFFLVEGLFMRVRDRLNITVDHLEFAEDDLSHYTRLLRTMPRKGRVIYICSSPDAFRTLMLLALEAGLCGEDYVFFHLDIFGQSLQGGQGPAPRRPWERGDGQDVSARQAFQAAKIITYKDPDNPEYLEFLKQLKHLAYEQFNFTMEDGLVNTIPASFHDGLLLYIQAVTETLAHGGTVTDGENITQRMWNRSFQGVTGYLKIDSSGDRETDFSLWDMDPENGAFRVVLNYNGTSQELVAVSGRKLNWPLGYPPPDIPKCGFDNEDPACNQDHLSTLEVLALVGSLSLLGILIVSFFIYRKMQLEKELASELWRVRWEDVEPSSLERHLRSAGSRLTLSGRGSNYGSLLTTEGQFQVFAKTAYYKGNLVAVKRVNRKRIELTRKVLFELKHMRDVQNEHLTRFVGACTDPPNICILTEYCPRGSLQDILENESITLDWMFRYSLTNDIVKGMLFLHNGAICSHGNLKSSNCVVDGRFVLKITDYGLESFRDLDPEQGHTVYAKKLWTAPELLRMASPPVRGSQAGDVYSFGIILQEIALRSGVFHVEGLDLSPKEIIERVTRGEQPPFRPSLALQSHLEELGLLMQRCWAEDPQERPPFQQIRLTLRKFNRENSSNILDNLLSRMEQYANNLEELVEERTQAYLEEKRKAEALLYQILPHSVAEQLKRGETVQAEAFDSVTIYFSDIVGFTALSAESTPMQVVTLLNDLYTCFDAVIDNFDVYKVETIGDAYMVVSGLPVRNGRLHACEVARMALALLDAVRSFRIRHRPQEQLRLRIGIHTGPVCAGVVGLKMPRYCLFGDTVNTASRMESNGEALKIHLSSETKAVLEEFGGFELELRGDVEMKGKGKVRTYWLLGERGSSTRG
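Compound pre-incubated 30 min at room temperature on GloSensor-loaded HEK293 cells stably carrying hNpr1 and the pGS-40F cGMP biosensor. Stimulation uses hNppA at 0.1 nM final; luminescence is taken at baseline and 20 min post-agonist.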
A number is an active result; ! = a repeat was not active. Unless noted, the call rests on the fitted dose curve; in most records, active means well fitted curve in the direction sought with a large enough effect; inconclusive means small, poorly fitted or top-dose-only effect, or another doubt; inactive means no such curve, though single readings can be large; an effect the other way counts as inactive or inconclusive.

Screening O=C(Nc1cccc(C(F)(F)F)c1)N[C@H]1CO[C@H]2[C@@H]1OC[C@H]2OC(=O)Nc1ccccc1 returned NIH3T3 tox inconclusive, Luciferase inh inactive, HEK293 tox inconclusive and hNpr1 antagonist inactive.
`O=C(c1ccccc1F)N1CCCC(C(=O)N2CCCC(c3nc4ncccc4[nH]3)C2)C1` (stereo not given) gave NIH3T3 tox inactive and HEK293 tox inactive.
`COc1ccccc1Cn1c(=O)c(C(=O)NCC(F)(F)F)nc2cccnc21` gave NIH3T3 tox inactive and HEK293 tox inactive.
Screening CC(C)(C)NC(=O)N1CCCC1c1nc(CCOCC2CCCC2)no1 (stereo not given) returned NIH3T3 tox inactive, Luciferase inh inactive, HEK293 tox inactive and hNpr1 antagonist inactive.
For Cc1cccc(-c2noc([C@@H]3C[C@@H](O)CN3Cc3cccc(C#N)c3)n2)c1 the results were NIH3T3 tox inconclusive, Luciferase inh inconclusive, HEK293 tox inconclusive and hNpr1 antagonist inactive.
CCCOc1cccc(-c2nc(C(=O)NCC)cs2)c1 was read as NIH3T3 tox inconclusive, Luciferase inh inactive, HEK293 tox 31.6µM and hNpr1 antagonist inactive.
For COc1ccc(C(=O)NC2CCCN(c3cc(-c4ccccc4)[nH]n3)C2)cc1 (stereo not given) the results were NIH3T3 tox inconclusive, Luciferase inh 25µM, HEK293 tox inconclusive and hNpr1 antagonist inactive.
For CC1=C[C@@H](CNCCN(C)C)[C@H](C(C)C)C[C@H]1Cc1nnc(C(C)(C)C)o1 the results were NIH3T3 tox 71µM, Luciferase inh inactive, HEK293 tox inconclusive and hNpr1 antagonist inactive.
CC1(C)[C@H]2CC[C@@H](CNC(=O)c3cccc(Cl)c3)[C@@H]1C2 was read as NIH3T3 tox inconclusive, Luciferase inh inactive, HEK293 tox 79µM and hNpr1 antagonist inactive.
Screening CN(Cc1ccc2nonc2c1)C(=O)C1CCN(C(=O)C2CCCC2)CC1 returned NIH3T3 tox 39.8µM, Luciferase inh inactive, HEK293 tox inconclusive and hNpr1 antagonist inactive.
For CC(C)NC(=O)c1ccc2oc(-c3ccnc(Cl)c3)nc2c1 the results were NIH3T3 tox inactive and HEK293 tox inconclusive.
For COCCN1C(=O)[C@@H]2C[C@@H](CN2Cc2cccnc2)Oc2ccccc21 the results were NIH3T3 tox inconclusive, Luciferase inh inactive, HEK293 tox inactive and hNpr1 antagonist inactive.
Cc1cccc(C(=O)Nc2ccc(-c3nnc4n3CCCC4)cc2)c1 was read as NIH3T3 tox inactive, Luciferase inh inactive, HEK293 tox inconclusive and hNpr1 antagonist inactive.
`CCOCCOC1CCN(C(=O)c2cccc3[nH]ccc23)CC1` gave NIH3T3 tox inactive, Luciferase inh 35µM, HEK293 tox inactive and hNpr1 antagonist inactive.
Cc1ccc(Nc2ccnc(N3CCCN(C(=O)NC4CCCC4)C3)n2)cc1 was read as NIH3T3 tox 25.1µM and HEK293 tox 15.8µM.
CC1=C[C@@H](CNCc2ccco2)[C@H](C(C)C)C[C@H]1Cc1nnc(C(C)(C)C)o1 was read as NIH3T3 tox 100µM, Luciferase inh inactive, HEK293 tox 63.1µM and hNpr1 antagonist inactive.
`O=C(NCCc1ccccc1)c1nc2cccnc2n(CCc2ccccc2)c1=O` gave NIH3T3 tox inactive and HEK293 tox inconclusive.
`CC1=C(C(=O)OC(C)C)C(c2ccccc2Cl)CC(=O)N1Cc1cccc(F)c1` (stereo not given) gave NIH3T3 tox inconclusive, Luciferase inh inactive, HEK293 tox 32µM and hNpr1 antagonist inactive.
CN(C)C[C@@H]1CN(Cc2ccncc2)C[C@H]1NC(=O)c1ccoc1 was read as NIH3T3 tox inactive, Luciferase inh inactive, HEK293 tox inactive and hNpr1 antagonist inactive.
COc1cccc(-c2ccc(CN3C4CCC3CN(C(=O)Nc3ccccc3F)C4)cc2)c1 was read as NIH3T3 tox 35µM!, Luciferase inh inconclusive, HEK293 tox 40µM! and hNpr1 antagonist inactive.
For Cc1noc(C)c1-c1cc2c(cc(C)n2CCN(C)C)c(-c2ccccc2)n1 the results were NIH3T3 tox 22µM, Luciferase inh inactive, HEK293 tox inconclusive and hNpr1 antagonist inactive.
Screening CC(=O)N1CCN(C(=O)c2ccc3oc(-c4ccncc4Cl)nc3c2)CC1 returned NIH3T3 tox inconclusive and HEK293 tox inactive.
`CC(=O)Nc1ccc(CN(C)Cc2ccc(-c3ccccc3)cc2)cc1` gave NIH3T3 tox inconclusive, Luciferase inh inactive, HEK293 tox 79µM and hNpr1 antagonist inactive.
`CC(=O)Nc1nc2c(s1)C[C@@H]1[C@](C)(CO)[C@H](O)CC[C@@]1(C)[C@@H]2CC(=O)NC1CC1` gave NIH3T3 tox inactive, Luciferase inh inactive, HEK293 tox inactive and hNpr1 antagonist inactive.
For Cc1cc(-c2cnc3n[nH]c(-c4ccccc4)c3n2)ccn1 the results were NIH3T3 tox inconclusive, Luciferase inh inactive, HEK293 tox inconclusive and hNpr1 antagonist inactive.
